Measurements as given in PubChem BioAssay (NCI).
About 83,000 compounds went through this panel and 20% of them were active in at least one assay; those are over-represented in the sample as a whole.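 Results are percent growth after 48 hours of single-concentration exposure. 100 means growth as in untreated cells, lower positive values show inhibition; negative values down to -100 show cell death.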 A number with no mark means an inactive call. Calls of active or inactive are those of the source. The calls were made as follows: active = growth percent below 10; inactive = the rest.

Legend:
Experiment in all cases: NCI-60 one-dose screen, 48 h (100 = growth as untreated, 0 = no growth, -100 = all killed)
Details in all cases: 10 µM unless noted
[1] = tested on: NCI-H23 lung
[2] = tested on: NCI-H226 lung
[3] = tested on: NCI-H322M lung
[4] = tested on: HOP-62 NSCLC
[5] = tested on: HOP-92 NSCLC
[6] = tested on: NCI-H522 lung
[7] = tested on: A549/ATCC NSCLC
[8] = tested on: 786-0 renal
[9] = tested on: COLO 205 colon
[10] = tested on: DU-145 prostate
[11] = tested on: K-562 leukemia
[12] = tested on: MALME-3M melanoma
[13] = tested on: MDA-MB-231 breast
[14] = tested on: RXF 393 renal
[15] = tested on: SF-268 CNS
[16] = tested on: SF-295 CNS
[17] = tested on: SF-539 CNS
[18] = tested on: UACC-257 melanoma
[19] = tested on: M14 melanoma
[20] = tested on: NCI-H460 lung

| SMILES | growth [1] | growth [2] | growth [3] | growth [4] | growth [5] | growth [6] | growth [7] | growth [8] | growth [9] | growth [10] | growth [11] | growth [12] | growth [13] | growth [14] | growth [15] | growth [16] | growth [17] | growth [18] | growth [19] | growth [20] |
| --- | --- | --- | --- | --- | --- | --- | --- | --- | --- | --- | --- | --- | --- | --- | --- | --- | --- | --- | --- | --- |
| COc1ccc2nc(NC(=O)CSc3nnc4n3S(=O)(=O)c3ccccc3N4c3ccccc3)sc2c1 | 87.4% | 101% | 91.2% | 94.7% | 46.6% | 64.5% | 44.8% | 101% | 96.1% | 99.3% | 113% | 89.7% | 77.7% | 23% | 71.9% | 73.2% | 94.3% | 103% | 100% | – |
| CSc1nc(NCc2ccccc2)c(C#N)c(-c2cccc([N+](=O)[O-])c2)n1 | 93.7% | 94.5% | 95.7% | 89.2% | 77.7% | 85.4% | 88.4% | 96.6% | 110% | 103% | 90.7% | 113% | 82.7% | 102% | 94.3% | 98.9% | 104% | 109% | 98% | – |
| CC(C)c1c(C(=O)c2ccccc2)c(-c2ccccc2)c(-c2ccc(F)cc2)n1CC[C@@H](O)C[C@@H](O)CC(=O)O | 56.8% | 62.2% | 58.6% | 90.1% | – | 25.9% | 100% | 77.5% | 55.3% | 105% | 71.3% | 85.2% | – | 36.6% | 34.7% | 30.7% | 80% | 83.8% | 63.8% | 87.5% |
| CCCOc1cc2ccccc2cc1C(=O)Nc1nc(NC)c2c(ccc3nccc32)[nH]1 | -64.8% (active) | -59.3% (active) | -65.9% (active) | -73.1% (active) | -61.2% (active) | -74.5% (active) | -74.8% (active) | -72.9% (active) | -76.2% (active) | -82.8% (active) | -54.3% (active) | -80.7% (active) | -71.3% (active) | -71.7% (active) | -78% (active) | -66.6% (active) | -76.9% (active) | -75.4% (active) | -75.7% (active) | – |
| O=c1cc(CSc2nnc(SCc3cc(=O)oc4c3ccc3ccccc34)o2)c2ccc3ccccc3c2o1 | 89.9% | 83.6% | 93.3% | 99.2% | 97.6% | 70.1% | 89.3% | 109% | 106% | 109% | 97.7% | 102% | 95.8% | 119% | 96.7% | 96.1% | 101% | 93.6% | 103% | – |
| Cc1cc(Nc2ccc(C)c(Cl)c2)n2nc(C(F)(F)F)nc2n1 | 63.6% | 21.3% | 93.3% | -17.2% (active) | -9.25% (active) | 36.2% | 42.5% | -46.2% (active) | 38.3% | 42.5% | 54.8% | -15.2% (active) | 2.77% (active) | -9.51% (active) | 39.4% | – | 33.1% | 74.4% | 51.7% | – |
| COc1cc2c(cc1-c1c(C)noc1C)ncc1nc(C3CCOCC3)n([C@H](C)COC(F)F)c12 | 60.1% | 55.2% | 41.2% | 35.2% | 36.9% | 31.2% | 36.2% | 48% | 31.6% | 69.2% | 30.5% | 71.7% | 46.3% | 54.8% | 65.5% | 49.7% | 33.6% | 31.8% | 46.2% | – |
| COc1ccc(C2CC(c3ccc(Cl)cc3)=NN2/C=C2\SC(=S)N(NC(=O)Cc3ccccc3Nc3c(Cl)cccc3Cl)C2=O)cc1 (stereo not given) | 80.1% | 68.8% | 85% | 79.1% | -2.84% (active) | 65.7% | 57.8% | -55.2% (active) | 30% | 72.5% | 1.36% (active) | 60.5% | 42.1% | 66.2% | 62.9% | 88% | 71.1% | 88.5% | 65.9% | – |
| COc1cc2nc(N3CCCC3)nc(Nc3ccccc3)c2cc1OC | 2.6% (active) | 29.2% | – | 16.3% | -25.9% (active) | -53% (active) | -39.8% (active) | -90.5% (active) | -84.1% (active) | 9.82% (active) | -11.6% (active) | -85.9% (active) | -69.4% (active) | -84.5% (active) | -0.197% (active) | -63.2% (active) | -87.4% (active) | -84.2% (active) | -70.7% (active) | -42.1% (active) |
| COc1ccc(CCNc2nc(SC)nc(-c3cccc([N+](=O)[O-])c3)c2C#N)cc1OC | 92.7% | 49.2% | – | 67.6% | 75.8% | 66.7% | 82.2% | 93.2% | 113% | 91.7% | 92.1% | 77.8% | 83.1% | 90.1% | 63.6% | 88.5% | 74.6% | 89.7% | 93.1% | 88.5% |
| COc1ccc2c(c1)CC/C(=C\c1cncc(Br)c1)C2=O | 92.7% | 111% | – | 90% | 84.4% | 55.7% | 95.3% | 92.7% | 106% | 102% | – | 106% | 94.5% | 98.4% | 97.1% | 94.5% | 93.2% | 112% | 92.9% | – |
| COc1nc2c(c(=O)n1C)CN(Cc1ccccc1)C=N2 | 103% | 109% | – | 94.2% | 21.2% | 95.1% | 87.6% | 103% | 107% | 114% | 93.2% | – | 119% | 109% | 106% | 109% | 116% | 94.9% | 101% | – |
| CCN1CCN(c2nc(NCCNc3ccnc4cc(Cl)ccc34)c3ccccc3n2)CC1 | 69% | 27.2% | – | 24.9% | 32.7% | 18% | 0.344% (active) | 4.75% (active) | -60.6% (active) | 33.9% | – | -78% (active) | -73% (active) | -39% (active) | 27.2% | -41.9% (active) | -71.2% (active) | 57.9% | -76.6% (active) | 1.75% (active) |
| O=C(Oc1cccnc1)c1ccsc1Nc1ccnc(C(F)(F)F)c1 | 35.4% | 98.6% | – | 96% | 44.6% | 44.8% | 98.2% | 108% | 101% | 108% | 25.7% | 84.9% | 63.2% | 105% | 42.6% | – | 99.9% | 76% | 81.6% | 105% |
| O=C(O)c1ccc(NC(=O)c2ccc(-c3cccc([N+](=O)[O-])c3)o2)cc1 | 91.8% | 89.3% | – | 103% | 98.6% | 94.5% | 101% | 105% | 107% | 105% | 107% | 86.4% | 96.1% | 113% | 98.5% | 98.8% | 99.4% | 105% | 107% | 102% |
| Cc1cc(N2CCOCC2)nc(N[C@@H]2CCC[C@H](Nc3ccnc4cc(Cl)ccc34)C2)n1 | 62% | 34.2% | – | -15.2% (active) | -21.7% (active) | -26.8% (active) | 13.8% | -73% (active) | -82% (active) | 26.2% | – | -75.3% (active) | -53.7% (active) | -57.6% (active) | 19.1% | -66.2% (active) | -79.7% (active) | -86.4% (active) | -86.7% (active) | 12.2% |
